According to PubChem BioAssay (Tox21):
Inconclusive results are not listed. Active and inactive are the calls of the source. Unless noted, the call rests on the fitted dose curve; in most records, active means well fitted curve in the direction sought with a large enough effect in the repeat runs; inconclusive means weak or mixed curves; inactive means no such curve, though single readings can be large; an effect the other way counts as inactive or inconclusive.

Key:
[1] = qHTS assay for small molecules that induce genotoxicity in human embryonic kidney cells expressing luciferase-tagged ATAD5 (AID 651632); further: nearly all actives have a fitted effect of over 15% in size
Method in brief: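 Luminescence read-out: after 16 hr compound exposure at 37C, ATAD5-luciferase HEK293T cells received Amplite, 30 min RT, then CCD imaging. A rise in signal marks genotoxic stress.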

[2] = qHTS assay for small molecule agonists of the p53 signaling pathway - cell viability (AID 651633; calls by dose curve;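 further: p53RE-bla HCT reporter cells with a stable beta-lactamase p53 reporter; series mostly up to about 83 µM; nearly all actives have a fitted effect of over 30% in size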)
Method in brief: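 Viability counter-read: CellTiter-Glo luminescence (30 min, room temperature) in the same p53RE-bla plates. These plates had been exposed to compounds for 16 h at 37 C.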

[3] = qHTS assay for small molecules that induce genotoxicity in human embryonic kidney cells expressing luciferase-tagged ATAD5 - cell viability (AID 651634; calls by dose curve; further: nearly all actives have a fitted effect of over 25% in size)
Method in brief: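 HEK293T ATAD5-luc cells, 2,000/well; compound 15.5 hr, 37C/5% CO2; CellTiter-Fluor 30 min, 37C; fluorescence read.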

[4] = qHTS assay for small molecule disruptors of the mitochondrial membrane potential - cell viability (AID 720634; calls by dose curve;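 further: human HepG2 liver cancer cells; series mostly up to about 83 µM; nearly all actives have a fitted effect of over 20% in size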)
Method in brief: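 Luminescence from CellTiter-Glo (ATP content) gave viability in HepG2 cells, read in the same wells as the MMP dye assay after 1 hr compound exposure at 37 C.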

[5] = qHTS assay for small molecule disruptors of the mitochondrial membrane potential (AID 720635)
Method in brief: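 Mitochondrial membrane potential tracked with Mito-MPS dye, red aggregates (ex 540/em 590 nm) against green monomers (ex 490/em 535 nm). Compound treatment 1 hr at 37C, dye 30 min in HepG2.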

[6] = qHTS assay to test for compound auto fluorescence at 590 nm (red) in HepG2 cells (AID 720674)
Method in brief: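 1 hr compound incubation on HepG2 cells, 37 C, 5% CO2; plate read ex 540 nm / em 590 nm; intensities reported as Rose Bengal sodium equivalents.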

[7] = qHTS assay to test for compound auto fluorescence at 535 nm (green) in HepG2 cells (AID 720675)
[8] = qHTS assay to test for compound auto fluorescence at 460 nm (blue) in HEK293 cells (AID 720678)
Method in brief: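 HEK293, 2,000 cells/well, 10% dialyzed FBS; attach 4-5 hr 37C; pin compound or DMSO; o/n 37C/5% CO2; fluorescence 405/460 nm; triamterene-equivalent units.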

[9] = qHTS assay to test for compound auto fluorescence at 590 nm (red) in HEK293 cells (AID 720679)
Method in brief: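 Intensity at 540nm excitation and 590nm emission is reported as Rose Bengal sodium-equivalent autofluorescence. Measurements followed overnight exposure (37C, 5% CO2) of HEK293 cells, 2,000 per well, to 23 nL compound.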

[10] = qHTS assay to test for compound auto fluorescence at 535 nm (green) in HEK293 cells (AID 720680)
[11] = qHTS assay to test for compound auto fluorescence at 460 nm (blue) in HEK293 cell free culture (AID 720681)
Method in brief: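 Blue fluorescence (Ex 405/Em 460 nm, triamterene-equivalent) was read immediately after pin transfer of compound or DMSO into medium (DMEM, 10% FBS) without cells.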

[12] = qHTS assay to test for compound auto fluorescence at 535 nm (green) in HEK293 cell free culture (AID 720682)
Method in brief: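 Fluorescein serves as the green reference fluorophore; each compound's intrinsic emission at 535 nm (excitation 485 nm) is reported as an equivalent amount of that dye, measured in serum-containing DMEM without cells.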

[13] = qHTS assay to test for compound auto fluorescence at 590 nm (red) in HEK293 cell free culture (AID 720683)
Method in brief: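 Red-channel autofluorescence of compounds in culture medium (DMEM, 10% FBS), no cells, measured at 540/590 nm. Rose Bengal sodium is the reference fluorophore for equivalence.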

[14] = qHTS assay to test for compound auto fluorescence at 590 nm (red) in HepG2 cell free culture (AID 720684)
Method in brief: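 No cells present: MEM + 10% FBS only. Compound pinned in, red label read (540/590 nm). Activity = fluorescence equivalent to Rose Bengal sodium.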

[15] = qHTS assay to test for compound auto fluorescence at 535 nm (green) in HepG2 cell free culture (AID 720686)
[16] = biological target: Glucocorticoid receptor (Homo sapiens) (UniProt P04150); assay: qHTS assay to identify small molecule antagonists of the glucocorticoid receptor (GR) signaling pathway (AID 720692; active means well fitted inhibition curve with a large enough effect in the signal ratio in the repeat runs, not every such curve was filed as active; the % refers to the signal ratio)
Chain of Glucocorticoid receptor (Homo sapiens) (P04150 whole entry, looked up): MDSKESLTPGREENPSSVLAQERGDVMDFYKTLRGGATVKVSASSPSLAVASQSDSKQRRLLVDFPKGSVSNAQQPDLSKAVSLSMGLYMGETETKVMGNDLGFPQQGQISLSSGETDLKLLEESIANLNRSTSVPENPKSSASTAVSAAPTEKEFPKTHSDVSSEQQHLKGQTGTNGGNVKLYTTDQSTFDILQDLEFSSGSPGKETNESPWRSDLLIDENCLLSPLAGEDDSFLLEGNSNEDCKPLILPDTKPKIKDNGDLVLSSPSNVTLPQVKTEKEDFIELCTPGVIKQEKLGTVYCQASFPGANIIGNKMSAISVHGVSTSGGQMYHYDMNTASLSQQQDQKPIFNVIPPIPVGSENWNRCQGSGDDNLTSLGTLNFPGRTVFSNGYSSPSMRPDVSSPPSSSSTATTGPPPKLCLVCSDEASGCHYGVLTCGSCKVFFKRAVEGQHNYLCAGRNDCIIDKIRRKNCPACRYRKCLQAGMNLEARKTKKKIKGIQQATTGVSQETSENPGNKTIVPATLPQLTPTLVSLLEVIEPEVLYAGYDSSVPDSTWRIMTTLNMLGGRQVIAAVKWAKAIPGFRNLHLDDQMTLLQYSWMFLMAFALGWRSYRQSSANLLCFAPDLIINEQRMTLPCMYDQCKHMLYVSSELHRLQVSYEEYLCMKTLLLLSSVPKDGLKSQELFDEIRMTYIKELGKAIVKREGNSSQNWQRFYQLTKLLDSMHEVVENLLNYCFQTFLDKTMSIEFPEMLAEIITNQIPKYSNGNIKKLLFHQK
Method in brief: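 Read-out: beta-lactamase FRET substrate fluorescence, 2 h at room temperature, in HeLa cells stably carrying a GRE-driven bla reporter. Compounds were co-incubated with 5 nM dexamethasone agonist (final) for 18 h at 37 C.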

[17] = qHTS assay to test for compound auto fluorescence at 460 nm (blue) in HepG2 cell free culture (AID 720685)
Method in brief: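 Cell-free plates of MEM plus 10% FBS received 23 nL compound or DMSO vehicle; blue-channel (405/460 nm) intensity scored against triamterene as reference fluorophore.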

[18] = qHTS assay to test for compound auto fluorescence at 460 nm (blue) in HepG2 cells (AID 720687)
Method in brief: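 Blue-channel autofluorescence (Ex/Em 405/460 nm, triamterene-equivalent) was measured after 1 hr compound exposure at 37 C, 5% CO2. Cells were HepG2, plated overnight at 37 C in MEM plus 10% FBS.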

[19] = biological target: Glucocorticoid receptor (Homo sapiens) (UniProt P04150); assay: qHTS assay to identify small molecule agonists of the glucocorticoid receptor (GR) signaling pathway (AID 720691; active means well fitted activation curve with a large enough effect in the signal ratio in the repeat runs, not every such curve was filed as active; the % refers to the signal ratio)
Method in brief: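 HeLa GR-bla reporter line; cells pre-incubated 4 h, compound in DMSO 18 h at 37 C; LiveBLAzer B/G FRET substrate 2 h RT; fluorescence intensity read-out.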
On the % scale 0 is the no-effect control and ±100 the full control effect.

O=c1c2ccccc2oc2ccccc12
inactive: Potency [1] | Potency [2] | Potency [3] | Potency [4] | Potency [5] | outcome [6] | outcome [7] | Potency [8] | outcome [9] | outcome [10] | Potency [11] | outcome [12] | outcome [13] | outcome [14] | outcome [15] | Potency [16]

C=Cc1ccc(C=C)cc1
inactive: Potency [1] | Potency [2] | Potency [3] | Potency [4] | Potency [5] | outcome [6] | outcome [7] | Potency [8] | outcome [9] | outcome [10] | Potency [11] | outcome [12] | outcome [14] | outcome [17] | outcome [15] | outcome [18] | Potency [19] | Potency [16]

CC(C)CC(C)(C)C
inactive: Potency [1] | Potency [2] | Potency [3] | Potency [4] | Potency [5] | outcome [6] | outcome [7] | outcome [9] | outcome [10] | Potency [11] | outcome [12] | outcome [13] | outcome [14] | outcome [15] | outcome [18] | Potency [19]

NC(=O)c1ccccc1
inactive: Potency [1] | Potency [2] | Potency [3] | Potency [4] | Potency [5] | outcome [6] | outcome [7] | Potency [8] | outcome [9] | outcome [10] | Potency [11] | outcome [12] | outcome [13] | outcome [14] | outcome [17] | outcome [15] | outcome [18] | Potency [19] | Potency [16]

Cc1ccc(NC=O)c(C)c1
inactive: Potency [1] | Potency [2] | Potency [3] | Potency [4] | outcome [6] | outcome [7] | Potency [8] | outcome [9] | outcome [10] | Potency [11] | outcome [12] | outcome [13] | outcome [14] | outcome [17] | outcome [15] | Potency [19] | Potency [16]

CC(COc1ccccc1)NC(C)C(O)c1ccc(O)cc1 (centres undefined)
inactive: Potency [1] | Potency [2] | Potency [3] | Potency [4] | Potency [5] | fluorescence, relative to Rose Bengal [6] -0.283% [at 18.6 µM] | fluorescence, % of fluorescein control [7] -0.086% [at 18.6 µM] | fluorescence, % of fluorescent control [9] -0.22% [at 18.6 µM] | fluorescence, % of fluorescein [10] 0.0104% [at 18.6 µM] | activity change [12] -0.0013% [at 18.6 µM] | fluorescence, % of fluorescent control [13] 0.208% [at 18.6 µM] | fluorescence, % of Rose Bengal [14] -0.0388% [at 18.6 µM] | fluorescence, % of fluorescent control [17] -0.0841% [at 18.6 µM] | fluorescence, % of fluorescein control [15] 0.0107% [at 18.6 µM] | fluorescence, % of fluorescent control [18] 0.0066% [at 18.6 µM] | Potency [19] | Potency [16]

O=C(Cl)c1ccc(F)c(Cl)c1
inactive: Potency [1] | Potency [2] | Potency [3] | Potency [4] | outcome [6] | outcome [7] | Potency [8] | outcome [9] | outcome [10] | Potency [11] | outcome [12] | outcome [13] | outcome [14] | outcome [17] | outcome [15] | outcome [18]
